Unmarked numbers belong to inactive results. A call without a number means that no potency is given here. For part of these data: Potency and affinity values are given separately. Calls of active or inactive are those of the source. Unless noted, the rule behind the calls is not given here.
How the values were obtained:
[1] = antimalarial activity against Dd2 strain (AID 2302;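 active = growth inhibition above 50% at the single 2 µM test dose, taken to imply half-maximal potency below 2 µM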); conditions: P. falciparum Dd2 in RBCs, LDH growth readout, 72 h; at 2 µM; active compounds read high
[2] = HepG2 cytotoxicity, primary screen, cytotoxicity control for P. falciparum antimalarial project, cell-based, ATP luminescence (AID 2303;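 active = inhibition above 50%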); conditions: HepG2 viability, 24-48 h, at 10 µM, active compounds read high
[3] = target: L-lactate dehydrogenase (Plasmodium falciparum (isolate CDC / Honduras)) (UniProt Q27743); assay: PfLDH activity inhibition – cell lysate, 3D7 strain, counter-screen for P. falciparum growth inhibition project (AID 2304); conditions: P. falciparum 3D7 crude extract, LDH APAD/NBT absorbance; at 2 µM; active compounds read high
[4] = inhibition of 3D7 malaria parasite growth – strain 3D7 (AID 2306); conditions: P. falciparum 3D7 erythrocytic growth, LDH absorbance, 72 h; at 2 µM; active compounds read high
[5] = target: Calcium-dependent protein kinase 1 (Plasmodium falciparum (isolate 3D7)) (UniProt P62344); assay: PfCDPK1 kinase inhibitors, biochemical, TCAMS library (AID 1159585; cut-off not given, nearly all actives have IC50 up to about 0.98 µM;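 note: inhibitors leave more ATP so luminescence rises with inhibition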); conditions: recombinant PfCDPK1, Kinase-Glo ATP depletion luminescence
[6] = target: Plasmodium falciparum protein kinase 6 (PK6, PF3D7_1337100) (UniProt Q8IDW1); assay: PfPK6 kinase inhibitors, biochemical, TCAMS library (AID 1159586); conditions: recombinant PfPK6, Kinase-Glo ATP depletion luminescence
[7] = target: Protein kinase 7 (PK7), Plasmodium falciparum 3D7 (PF3D7_0213400) (UniProt Q7YTF7); assay: inhibition of Plasmodium PK7 catalytic activity – biochemical, TCAMS antimalarial set, Kinase-Glo luminescence (AID 1159587); conditions: recombinant PfPK7, Kinase-Glo ATP depletion luminescence
[8] = target: Calcium-dependent protein kinase 4 (Plasmodium falciparum (isolate 3D7)) (UniProt Q8IBS5); assay: PfCDPK4 kinase inhibitors, biochemical, TCAMS library (AID 1159588; cut-off not given, nearly all actives have IC50 up to about 0.91 µM); conditions: recombinant PfCDPK4, Kinase-Glo ATP depletion luminescence
Calcium-dependent protein kinase 4 (Plasmodium falciparum (isolate 3D7)), sequence (Q8IBS5 whole entry, looked up): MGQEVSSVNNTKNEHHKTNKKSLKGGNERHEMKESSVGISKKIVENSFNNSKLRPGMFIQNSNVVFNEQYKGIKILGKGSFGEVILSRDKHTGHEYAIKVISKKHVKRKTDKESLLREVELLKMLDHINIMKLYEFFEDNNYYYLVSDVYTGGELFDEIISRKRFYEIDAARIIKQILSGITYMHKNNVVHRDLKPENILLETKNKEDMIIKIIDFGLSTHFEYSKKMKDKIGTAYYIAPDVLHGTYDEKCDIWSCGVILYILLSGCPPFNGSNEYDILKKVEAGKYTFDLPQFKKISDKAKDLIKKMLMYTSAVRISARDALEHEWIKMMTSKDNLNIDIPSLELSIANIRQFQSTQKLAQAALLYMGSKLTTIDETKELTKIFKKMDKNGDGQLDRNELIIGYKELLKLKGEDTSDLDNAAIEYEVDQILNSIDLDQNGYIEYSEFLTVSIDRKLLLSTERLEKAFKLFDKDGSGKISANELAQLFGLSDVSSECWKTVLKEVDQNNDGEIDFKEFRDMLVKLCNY

L-lactate dehydrogenase (Plasmodium falciparum (isolate CDC / Honduras)), sequence (Q27743 whole entry, looked up): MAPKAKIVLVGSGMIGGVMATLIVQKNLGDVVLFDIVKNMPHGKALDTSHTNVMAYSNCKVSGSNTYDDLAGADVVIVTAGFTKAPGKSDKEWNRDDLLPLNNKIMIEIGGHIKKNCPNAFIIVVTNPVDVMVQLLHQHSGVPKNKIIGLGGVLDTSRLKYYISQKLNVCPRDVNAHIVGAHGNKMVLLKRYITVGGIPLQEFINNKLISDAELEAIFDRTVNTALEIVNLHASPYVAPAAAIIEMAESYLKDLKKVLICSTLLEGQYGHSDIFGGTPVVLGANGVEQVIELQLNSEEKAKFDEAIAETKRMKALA
Protein kinase 7 (PK7), Plasmodium falciparum 3D7 (PF3D7_0213400), sequence (Q7YTF7 1-343): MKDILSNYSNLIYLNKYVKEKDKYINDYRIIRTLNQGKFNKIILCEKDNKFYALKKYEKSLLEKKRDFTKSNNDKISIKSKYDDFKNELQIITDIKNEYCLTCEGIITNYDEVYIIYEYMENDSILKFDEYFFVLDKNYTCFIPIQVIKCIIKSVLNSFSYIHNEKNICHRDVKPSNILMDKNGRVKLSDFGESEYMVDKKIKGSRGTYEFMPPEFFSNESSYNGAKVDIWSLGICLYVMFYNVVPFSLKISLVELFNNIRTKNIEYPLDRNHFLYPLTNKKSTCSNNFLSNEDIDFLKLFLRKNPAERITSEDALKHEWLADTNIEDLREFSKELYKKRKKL
Plasmodium falciparum protein kinase 6 (PK6, PF3D7_1337100), sequence (Q8IDW1 1-305): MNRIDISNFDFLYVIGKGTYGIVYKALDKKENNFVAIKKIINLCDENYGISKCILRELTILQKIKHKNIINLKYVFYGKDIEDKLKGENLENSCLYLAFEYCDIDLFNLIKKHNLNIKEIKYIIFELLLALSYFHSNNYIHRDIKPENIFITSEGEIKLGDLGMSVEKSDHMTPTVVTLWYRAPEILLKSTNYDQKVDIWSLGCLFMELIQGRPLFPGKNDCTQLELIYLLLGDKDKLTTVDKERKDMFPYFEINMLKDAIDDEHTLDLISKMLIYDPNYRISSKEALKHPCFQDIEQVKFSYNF
Calcium-dependent protein kinase 1 (Plasmodium falciparum (isolate 3D7)), sequence (P62344 whole entry, looked up): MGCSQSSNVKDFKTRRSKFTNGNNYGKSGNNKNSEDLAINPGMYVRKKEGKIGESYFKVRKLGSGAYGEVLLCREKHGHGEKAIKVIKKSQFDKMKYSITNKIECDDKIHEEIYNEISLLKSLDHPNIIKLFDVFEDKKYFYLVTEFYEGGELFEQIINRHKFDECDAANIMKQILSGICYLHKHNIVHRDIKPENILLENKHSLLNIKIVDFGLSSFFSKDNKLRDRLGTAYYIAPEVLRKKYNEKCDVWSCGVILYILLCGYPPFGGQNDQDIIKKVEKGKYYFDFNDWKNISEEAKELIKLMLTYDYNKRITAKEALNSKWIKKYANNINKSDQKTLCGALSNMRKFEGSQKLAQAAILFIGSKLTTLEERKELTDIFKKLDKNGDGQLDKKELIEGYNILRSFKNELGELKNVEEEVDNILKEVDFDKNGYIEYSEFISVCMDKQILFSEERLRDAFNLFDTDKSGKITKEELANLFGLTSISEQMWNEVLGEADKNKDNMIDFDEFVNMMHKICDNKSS

| Compound | growth inhibition [1] | inhibition [2] | inhibition [3] | growth inhibition [4] | outcome [5] | outcome [6] | outcome [7] | outcome [8] |
| --- | --- | --- | --- | --- | --- | --- | --- | --- |
| CCc1cc(CNC2CCN(CCc3c(F)cnc4ccc(OC)nc34)CC2)cc2c1OCCO2 | 94% (active) | 46% | 1% | 100% (active) | inactive | inactive | inactive | inactive |
| CN(C)CCCNc1nccc(N(C)c2ccc(NC(=O)Nc3cc(C(F)(F)F)ccc3F)cc2)n1 | 25% | 97% (active) | 2% | 93% (active) | inactive | inactive | inactive | inactive |
| CC(C)NCc1cccc(-c2ccc(NC(=O)c3ccc(C#N)cc3)cc2)c1 | 8% | 15% | 3% | 99% (active) | inactive | inactive | inactive | inactive |
| OC(CN1CCN(C2CCCCC2)CC1)Cn1c2ccccc2c2cc(Br)ccc21 (stereo not drawn) | 89% (active) | 14% | -2% | 97% (active) | inactive | inactive | inactive | inactive |
| COc1ccc(Cn2c(Nc3cccc(C(F)(F)F)c3)nc3cc(C(=O)NCCN4CCCC4)cnc32)cc1Cl | 31% | 10% | 0% | 97% (active) | inactive | inactive | inactive | inactive |
| CCCc1cc(Cc2cnc(N)nc2N)cc(OCCCCCC(=O)O)c1OC | 2% | 8% | 4% | 95% (active) | inactive | inactive | inactive | inactive |
| COc1ccc2ncc(F)c(CCN3CC[C@@H](CNCc4cc(C)c5c(c4)OCCO5)C3)c2n1 | 44% | 22% | 0% | 98% (active) | inactive | inactive | inactive | inactive |
| NC(=O)C1CCN(Cc2ccc(-c3ccc(-c4nc5ccc(F)cc5[nH]4)cc3)cc2)CC1 | 100% (active) | 12% | 7% | 101% (active) | inactive | inactive | inactive | inactive |
| Oc1ccc(-c2ccccc2)cc1CN1CCCCC1 | 70% (active) | 3% | -1% | 93% (active) | inactive | inactive | inactive | inactive |
| Cc1ccc(NC(=O)c2c(C)noc2-c2snnc2C)cc1 | 71% (active) | 1% | 3% | 92% (active) | inactive | inactive | inactive | inactive |
| CS(=O)(=O)CCNCc1cccc(-c2cc3c(Nc4ccc(OCc5cccc(F)c5)c(Cl)c4)ncnc3s2)c1 | 97% (active) | 5% | 1% | 101% (active) | inactive | inactive | inactive | inactive |
| Cc1ccc2sc(N3CCN(C(=O)c4ccc([N+](=O)[O-])o4)CC3)nc2c1C | 86% (active) | -7% | 5% | 90% (active) | inactive | inactive | inactive | inactive |
| CCCCNC(=O)C(C)NC(=O)c1ccc(O)c(-c2ccc(Cl)c(Cl)c2)c1 (stereo not drawn) | 8% | -5% | 2% | 98% (active) | inactive | inactive | inactive | inactive |
| COC(=O)Nc1nc2cc3c(cc2s1)OCCO3 | -1% | -12% | 1% | 99% (active) | inactive | inactive | inactive | inactive |
| CCC(CC)NCc1c(O)ccc2c(CNC(CC)CC)c(O)ccc12 | 94% (active) | 4% | 0% | 100% (active) | inactive | inactive | inactive | inactive |
| CCOC(=O)c1[nH]c(-c2cc(Cl)nc(Cl)c2)nc1NC(=S)NCCCN1CCOCC1 | 71% (active) | 13% | 3% | 89% (active) | inactive | inactive | inactive | inactive |
| COc1ccc(CN2CCCC(OC(c3ccc(F)cc3)c3ccc(F)cc3)C2)c(O)c1 (stereo not drawn) | 99% (active) | 16% | 0% | 100% (active) | inactive | inactive | inactive | inactive |
| CC(=O)Nc1cccc(C(=O)Nc2ccc(-c3ccc(-c4nc5c(C)cccc5[nH]4)s3)cc2)c1 | 20% | 94% (active) | 2% | 93% (active) | inactive | inactive | inactive | inactive |
| COc1cc(C2=NN(S(=O)(=O)c3c(Cl)cc(Cl)cc3Cl)CCCC2)ccc1Cl | 97% (active) | 3% | -1% | 98% (active) | inactive | inactive | inactive | inactive |
| O=C(/C=C/c1ccc(Cl)c(Cl)c1)NCCCCCN1CCC(NC(=S)Nc2ccc(Cl)c(Cl)c2)CC1 | 65% (active) | 29% | 2% | 99% (active) | inactive | inactive | inactive | inactive |
| O=C(CSc1nn(-c2ccccc2)c(=S)s1)c1c[nH]c2ccccc12 | 68% (active) | -7% | -1% | 93% (active) | inactive | inactive | inactive | inactive |
